Source: the supplement of paper PMC6555819

Key:
Test in all cases: PBM binding z-score (relative to random genomic background probes); higher = stronger binding; sequences stand for … in GC…GCGATTGACAGCGTAGAATGAAGG
[1] = test system: FXR:RXRa (NR concentration 270 nM, RXRa partner concentration 90 nM)
Outline: (§1)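 For binding z-scores, the reference was random background probes on custom Agilent 4×180K protein-binding microarrays. These arrays were incubated 1 h with ligand-free nuclear receptor dimers in PBS pH 7.4, 2% milk, 0.02% Triton X-100, 1 mM DTT, 0.2 mg/mL BSA and 0.4 mg/ml salmon testes DNA. Fluorescence was scanned after antibody detection of each partner (one per run) and regression-normalized.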

[2] = test system: LXRa:RXRa (NR concentration 270 nM, RXRa partner concentration 90 nM)
Outline: as §1

[3] = test system: LXRa homodimer (NR concentration 270 nM)
Outline: as §1

[4] = test system: LXRb:RXRa (NR concentration 270 nM, RXRa partner concentration 90 nM)
Outline: as §1

[5] = test system: LXRb homodimer (NR concentration 270 nM)
Outline: as §1

[6] = test system: PPARa:RXRa (NR concentration 270 nM, RXRa partner concentration 90 nM)
Outline: as §1

[7] = test system: PPARg:RXRa (NR concentration 180 nM, RXRa partner concentration 90 nM)
Outline: as §1

[8] = test system: PPARg:RXRa 270nM:90nM, anti-RXR (NR concentration 270 nM, RXRa partner concentration 90 nM)
Outline: as §1

[9] = test system: PPARg:RXRa 30nM:10nM, anti-RXR (NR concentration 30 nM, RXRa partner concentration 10 nM)
Outline: as §1

[10] = test system: PPARg:RXRa 90nM:30nM, anti-RXR (NR concentration 90 nM, RXRa partner concentration 30 nM)
Outline: as §1

[11] = test system: PPARg:RXRa DBDmut IVT, anti-RXR (DBD mutation: RXRa K156A/R161A, NR concentration 270 nM, RXRa partner concentration 90 nM)
Outline: as §1

[12] = test system: PPARg:RXRa IVT, anti-PPARg (NR concentration 270 nM, RXRa partner concentration 90 nM)
Outline: as §1

[13] = test system: PPARg DBDmut:RXRa IVT, anti-PPARg (DBD mutation: PPARg1 K132A/R137A, NR concentration 270 nM, RXRa partner concentration 90 nM)
Outline: as §1

[14] = test system: PPARg DBDmut IVT, anti-PPARg (DBD mutation: PPARg1 K132A/R137A, NR concentration 270 nM)
Outline: as §1

[15] = test system: PPARg homodimer (NR concentration 180 nM)
Outline: as §1

[16] = test system: PXR:RXRa (NR concentration 270 nM, RXRa partner concentration 90 nM)
Outline: as §1

[17] = test system: PXR homodimer (NR concentration 270 nM)
Outline: as §1

[18] = test system: RARa:RXR (NR concentration 270 nM, RXRa partner concentration 90 nM)
Outline: as §1

[19] = test system: RARa homodimer (NR concentration 270 nM)
Outline: as §1

[20] = test system: RARb:RXRa (NR concentration 270 nM, RXRa partner concentration 90 nM)
Outline: as §1

| Sequence | PBM binding z-score [1] | PBM binding z-score [2] | PBM binding z-score [3] | PBM binding z-score [4] | PBM binding z-score [5] | PBM binding z-score [6] | PBM binding z-score [7] | PBM binding z-score [8] | PBM binding z-score [9] | PBM binding z-score [10] | PBM binding z-score [11] | PBM binding z-score [12] | PBM binding z-score [13] | PBM binding z-score [14] | PBM binding z-score [15] | PBM binding z-score [16] | PBM binding z-score [17] | PBM binding z-score [18] | PBM binding z-score [19] | PBM binding z-score [20] |
| --- | --- | --- | --- | --- | --- | --- | --- | --- | --- | --- | --- | --- | --- | --- | --- | --- | --- | --- | --- | --- |
| TCTAGTTGGTCCCGGAGGTCACACACGACGGGTA | 2.88 | 2.9 | 2.37 | 3.18 | 0.951 | 3.55 | 1.68 | 2.9 | 3.06 | 3.11 | 1.7 | 1.82 | 0.461 | 1 | 2.76 | 4.18 | 1.4 | 4.64 | 1.21 | 3.41 |
| CAGCCTAGGTCAGGGCCATTATAGGAGGAACGTT | 1.65 | 1.08 | -0.000598 | 0.902 | -0.851 | 2.17 | 1.2 | 1.24 | -0.158 | 0.533 | 1.48 | 1.78 | -0.531 | -0.742 | 0.564 | 0.649 | -0.202 | 1.15 | 0.229 | 3.45 |
| CCTGCTAGGTCATGGGCAGCTAATCTACAGTATG | 4.12 | 2.55 | -0.0623 | 1.29 | -0.864 | 3.72 | 2.82 | 3.2 | 0.94 | 1.97 | 4.17 | 3.73 | 0.149 | -0.33 | 1.36 | 1.1 | -0.682 | 2.68 | 0.607 | 3.83 |
| TCGTGTAGGTTAGTCGGGGCATTCAGCCAACATA | 0.782 | 0.838 | 0.294 | 1.36 | 0.252 | 1.16 | -0.0243 | 1.38 | 2.34 | 1.62 | 2.15 | 1.92 | -0.257 | -0.153 | 0.862 | 0.845 | 0.707 | 0.886 | 0.866 | 0.996 |
| TGTCACAGTTCAAAGGTAACGTAAGTATCCACAC | 4.13 | 3.82 | 0.785 | 2.87 | 0.361 | 4.26 | 4.43 | 4.67 | 1.68 | 3.69 | 0.227 | 2.78 | 1.49 | 1.01 | 0.48 | 3.67 | 0.969 | 4.07 | -0.272 | 2.88 |
| ATTTCTAGGTAAGACTCAGTTCAGTGAAGAACGC | 0.897 | 0.946 | 0.909 | 0.543 | 1.31 | 0.972 | 0.289 | 0.947 | 0.807 | 0.822 | 4.54 | 2.6 | 1.64 | 1.76 | 1.66 | 1.39 | 1.8 | 0.607 | 2.29 | 0.674 |
| ACAGACAGGTGAGTGAAGGTAACTCAACTGGACG | 0.515 | -0.0792 | -0.448 | -0.39 | -0.735 | -0.0249 | 0.821 | 0.143 | 0.0922 | -0.0513 | 0.567 | 0.507 | -0.777 | -0.0154 | -0.369 | -0.316 | -0.108 | 0.0758 | -0.165 | 0.486 |
